# Assay results as given in the OligoGym collection.
# Target: FAM117A
# Experiment: pooled miR-30 sensor sort-seq; sequence = guide strand
# Conditions: shRNA
# Further: reference of the scale not given here.
row,Sequence,sensor-assay potency score (higher = more potent)
1,TTGTCATTGGTGCAGCAGGTGA,-1.77
2,TTAACATTCTTCAATTTTGTGT,-0.138
3,TATACAAACTTCAAACAGCTGC,-0.329
4,AACTCGAACATTAACATTCTTC,-0.482
5,TTTTCTAATCCATCCAGCCCTG,-0.672
6,TTCTTCAAACACACGCACTTTC,-0.795
7,TTGAAATGGACTTTGTTCTTGT,1.01
8,TACACACTGACTTTTCTGGGGC,0.0109
9,TCACCTTCTAGCTCTTGCCAGG,-1.11
10,TGTAGCTATGATTAGGTCGAGG,-1.12
11,AAATAGAGTCTCTACATCGATA,-1.34

# Target: FAM127A
# Experiment: as above
# Conditions: shRNA
row,Sequence,sensor-assay potency score (higher = more potent)
1,TATCGCCGTCAAACGTCTCGGG,-0.476
2,TCGGTCGGTATCGCCGTCAAAC,-1.87
3,AAAGACTCGCTTCATCTCGGCC,-1.07
4,TGTAGGAGCCCGTCTGCACGAT,-1.04
5,ATCGCCGTCAAACGTCTCGGGA,-1.14
6,TCGCCGTCAAACGTCTCGGGAA,-1.08
7,ATCTCGGCCAGAAAGCCCCGGT,-0.915
8,TCGCTGGAGAACGTGTTCTCGT,-1.32
9,TCGGTATCGCCGTCAAACGTCT,-1.19
10,ATTGAGGAGGGGGCTCTCCTTC,-1.52
11,TTCATCTCGGCCAGAAAGCCCC,-0.891

# Target: FAM134A
# Experiment: as above
# Conditions: shRNA
row,Sequence,sensor-assay potency score (higher = more potent)
1,TTCTTGGTCTGACTGTACCAGA,-0.779
2,TACCAGAGAATGGATGTCGGGC,-0.337
3,TTCAAGTCAACACCTGCACAGA,-0.356
4,TATTTTTCAAGTCAACACCTGC,-0.352
5,AACAGCAACACTCCTAGCCAGG,-1.64
6,TAAGAGTGTAACTACTGGCCTG,-0.0872
7,TTCTTCACATCCACCACTGGGG,-0.152
8,TACACAGACTACAGTGACCTAA,-0.201
9,TGAATCTGGAAGGTGAGCCAGC,-0.0919
10,AAGAGTGTAACTACTGGCCTGA,0.464
11,TTTCTTCACATCCACCACTGGG,-0.774
12,TTGGCTTCTGCCTTCATGCTGT,0.471

# Target: FAM151A
# Experiment: as above
# Conditions: shRNA
row,Sequence,sensor-assay potency score (higher = more potent)
1,TTGTGCTCCACTGTGACGGTGG,0.185
2,TACATTGACGTCAGCCTCCAGG,-0.38
3,TGTCATAGTAGACTTGGTGGAC,0.221
4,TAGACTTGGTGGACAGCAGTGT,0.813
5,TAAGATGTCAGCGTTGATCCAT,0.0658
6,TTCCTCTGTCAGCTGCCGCAGG,-0.626
